Test results taken from the supplement of paper PMC7411640.
Where a name gives a salt, the structure may show the parent alone.

Tested on: MDA-MB-468
Assay: phospho-S6 immunofluorescence (DAPI-normalised), per-plate z-score; higher = higher phospho-S6 signal (less pathway suppression)
Details: 24 h
Method: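 GPCR-targeted compound library (MedChemExpress HY-L006) tested on MDA-MB-468 PTEN-null TNBC cells in 384-well plates at 0.1, 1 or 10 uM, combined with vehicle, GDC0941 450 nM or lapatinib 1 uM, for 24 h. Phospho-S6 (S240/244) immunofluorescence normalised to DAPI and expressed as a per-plate z-score; values are the mean of biological triplicates.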

| SMILES | phospho-S6 immunofluorescence (z-score) (co-treatment: GDC0941 450 nM) | phospho-S6 immunofluorescence (z-score) (co-treatment: lapatinib 1 uM) | phospho-S6 immunofluorescence (z-score) (co-treatment: vehicle) |
| --- | --- | --- | --- |
| Cc1cc2c(cc1Cl)N(C(=O)Nc1ccc(Oc3cccnc3C)nc1)CC2 (compound 10 µM) | -3.98 | -5.09 | -1.44 |
| CCN(CC)CC#CCOC(=O)C(O)(c1ccccc1)C1CCCCC1 (configuration not stated) [Oxybutynin] (compound 10 µM) | -0.77 | 0.75 | -0.04 |
| CC1CCN(CC[C@H]2CCCN2S(=O)(=O)c2cccc(O)c2)CC1 (compound 10 µM) | 0.86 | 0.2 | 0.48 |
| CCc1cc(/C(C)=N/OCc2ccc(C3CCCCC3)c(C(F)(F)F)c2)ccc1CN1CC(C(=O)O)C1 [Siponimod] (compound 10 µM) | -0.49 | 0.38 | 0.15 |
| COc1cc(N)c(Cl)cc1C(=O)NC1CCN(CCCOc2ccc(F)cc2)CC1OC (configuration not stated) [Cisapride] (compound 10 µM) | -1.02 | -1.88 | -0.58 |
| CN1CC2c3ccccc3Oc3ccc(Cl)cc3C2C1 (configuration not stated) [Asenapine (hydrochloride)] (compound 10 µM) | -0.8 | -2.17 | 0 |
| O=C(NCC(=O)N1CC[C@H](N[C@H]2CC[C@@](O)(c3ccc(-c4ncccn4)cn3)CC2)C1)c1cccc(C(F)(F)F)c1 (compound 10 µM) | -0.86 | -0.77 | 0.76 |
| CC(C)(Cc1ccc2ccccc2c1)NC[C@@H](O)COc1cccc(Cl)c1C#N (compound 10 µM) | -3.37 | -8.76 | -10.1 |
| Oc1ccc(C2CNCCc3c2cc(O)c(O)c3Cl)cc1 (configuration not stated) [Fenoldopam (mesylate)] (compound 10 µM) | 1.13 | -0.01 | 0.83 |
| CCCCC[C@H](O)/C=C/[C@@H]1[C@@H](C/C=C\CCCC(=O)O)[C@@H](O)C[C@H]1O [Dinoprost (tromethamine salt)] (compound 10 µM) | -0.07 | -0.14 | 0.98 |
| CCCc1nc2c(C)cc(-c3nc4ccccc4n3C)cc2n1Cc1ccc(-c2ccccc2C(=O)O)cc1 [Telmisartan] (compound 10 µM) | 0.54 | 1.6 | 0.35 |
| CCC(=O)O[C@]1(C(=O)SCF)[C@H](C)C[C@H]2[C@@H]3C[C@H](F)C4=CC(=O)C=C[C@]4(C)[C@@]3(F)[C@@H](O)C[C@@]21C [Fluticasone (propionate)] (compound 10 µM) | 0.26 | -0.29 | -0.43 |
| CN1CCN(CCCN2c3ccccc3Sc3ccc(C(F)(F)F)cc32)CC1 [Trifluoperazine (dihydrochloride)] (compound 10 µM) | -4.47 | -5.54 | -4.02 |
| OC(CCN1CCCCC1)(c1ccccc1)C1CC2C=CC1C2 (configuration not stated) [Biperiden (Hydrochloride)] (compound 10 µM) | -1.68 | -0.97 | -1.56 |
| CNCC(O)c1ccc(O)c(O)c1 (racemic) [DL-Epinephrine] (compound 10 µM) | 1.29 | 5.47 | 4.64 |
| N=C(N)N/N=C/c1c(Cl)cccc1Cl [Guanabenz (Acetate)] (compound 10 µM) | 0.61 | -0.12 | -0.2 |
| COc1ccccc1Oc1c(NS(=O)(=O)c2ccc(C(C)(C)C)cc2)nc(-c2ncccn2)nc1OCCO [Bosentan (hydrate)] (compound 10 µM) | 0.28 | 0.22 | 0.34 |
| Oc1cc2c(cc1O)C(c1ccccc1)CNCC2 (configuration not stated) (compound 10 µM) | 0.77 | 0.35 | 1.06 |
| CN1CCN(C2=Nc3ccccc3Oc3ccc(Cl)cc32)CC1 [Loxapine] (compound 10 µM) | 0.6 | -0.55 | 0.95 |
| COc1ccc(/C=C/C(=O)Nc2ccccc2C(=O)O)cc1OC [Tranilast] (compound 10 µM) | 1.77 | -0.19 | 0.33 |
| O=C(O[C@@H]1C[C@@H]2C[C@H]3C[C@H](C1)N2CC3=O)c1c[nH]c2ccccc12 [Dolasetron] (compound 10 µM) | -0.34 | -0.11 | -0.46 |
| CC(C)[N+]1(C)[C@@H]2CC[C@H]1C[C@@H](OC(=O)C(CO)c1ccccc1)C2 (some centres not stated) [Ipratropium (bromide)] (compound 10 µM) | -0.02 | 0.28 | -0.61 |
| N[C@@H](COP(=O)(O)O)C(=O)O [O-Phospho-L-serine] (compound 10 µM) | 0.23 | 0.05 | -0.66 |
| CN1CCN(CC(=O)N2c3ccccc3C(=O)Nc3cccnc32)CC1 [Pirenzepine (dihydrochloride)] (compound 10 µM) | 1.51 | 1.09 | 0.23 |
